Reference: PubChem BioAssay
Where “and” joins values, the source holds several entries; their conditions need not be identical. Equal entries are not always repeated. Calls of active or inactive are those of the source. The rule behind the calls is not given here.

test: kinase inhibitors against Plasmodium liver-stage infection, cell-based, known kinase inhibitor set, luminescence, hepatoma host viability (AID 624392); conditions: Plasmodium liver stage in hepatoma cells, luciferase luminescence, concentration not given here; liver cell % of control: measured here: host liver cell viability; parasite % of control: stronger effect = lower value;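 note: infected cells incubated roughly two days before readout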

| SMILES | liver cell % of control | parasite % of control |
| --- | --- | --- |
| Cc1cn(-c2cc(C(=O)Nc3ccc(C)c(NC(=O)C(=O)c4c[nH]c5ccccc45)c3)cc(C(F)(F)F)c2)cn1 | 95.9% | 102% (inactive) |
| NC1CCC(Nc2nc(Nc3ccc(S(=O)(=O)N4CCCCC4)cc3)c3ncn(-c4ccccc4)c3n2)CC1 (stereo not given) | 103% | 336% (inactive) |
| COc1cc(NC(=O)c2ccc(N)nc2)cc(C(=O)Nc2cccc(C(F)(F)F)c2)c1 | 97.9% | 85% (inactive) |
| CCN1CCN(Cc2ccc(NC(=O)c3cc(NC(=O)c4cncc(-c5ccc(C#N)cc5)c4)cc(OC)c3)cc2C(F)(F)F)CC1 | 77.4% | 95.5% (inactive) |
| COc1ccc(-c2cc(C(=O)Nc3cc(OC)cc(C(=O)Nc4cccc(C(F)(F)F)c4)c3)[nH]n2)cc1 | 93.9% | 36.9% (inactive) |
| C=CC(=O)Nc1cccc(Oc2ncnc3[nH]cc(-c4cnc5ccccc5c4)c23)c1 | 100% | 112% (inactive) |
| NS(=O)(=O)c1ccc(-c2ccc(C=C3C(=O)c4ccccc4C3=O)o2)cc1 | 102% | 96.4% (inactive) |
| O=C(Nc1ccc(-c2csc(Nc3ccc(Cl)cc3)n2)cc1)c1cccc(C(F)(F)F)c1 | 104% | 88% (inactive) |
| C=CC(=O)Nc1cccc(N2C(=O)N(c3c(Cl)c(OC)cc(OC)c3Cl)Cc3cnc(NCCCCN(CC)CC)nc32)c1 | 104% | 107% (inactive) |
| COc1cc(NC(=O)c2csc(-c3ccncc3)n2)cc(C(=O)Nc2cccc(C(F)(F)F)c2)c1 | 95.7% | 124% (inactive) |
| CC(C)Oc1cc(C(=O)N2CCC(N3CCCCC3)CC2)ccc1Nc1nnc(Cl)c(Nc2ccccc2S(C)(=O)=O)n1 | 98.2% | 81.6% (inactive) |
| COc1cc(Nc2ccccn2)cc(C(=O)Nc2cccc(C(F)(F)F)c2)c1 | 92.4% | 74.9% (inactive) |
| COc1cc(NC(=O)c2nccn2C)cc(C(=O)Nc2cccc(C(F)(F)F)c2)c1 | 91.3% | 84.5% (inactive) |
| CCN1CCN(Cc2ccc(NC(=O)c3cc(NC(=O)c4cnnc5ccccc45)cc(OC)c3)cc2C(F)(F)F)CC1 | 94.5% | 85.8% (inactive) |
| Cc1ccc(-c2c(C(=O)CCl)n(CCO)c3ncnc(N)c23)cc1 | 90.7% | 86.5% (inactive) |
| CCN1CCN(Cc2ccc(NC(=O)c3cc(NC(=O)c4cc5cccc(OC)c5o4)cc(OC)c3)cc2C(F)(F)F)CC1 | 93.7% | 89.9% (inactive) |
| C=CC(=O)Nc1cccc(Nc2ccnc(Nc3ccc(N4CCN(C)CC4)cc3)n2)c1 | 92.9% | 184% (inactive) |
| COc1cc(O)c2c(c1)oc(=O)c1c3cc(O)c(O)cc3oc21 | 107% | 36.8% (inactive) |
| Cc1ccc([N+](=O)[O-])cc1S(=O)(=O)N(C)N=Cc1c[nH]c2ccc(Br)c[n+]12 | 93% | 3.49% (active) |
| CCN1CCN(Cc2ccc(NC(=O)c3ccc(C)c(NC(=O)c4ccnnc4)c3)cc2C(F)(F)F)CC1 | 104% | 100% (inactive) |

| SMILES | liver cell % of control | parasite % of control |
| --- | --- | --- |
| NC1=NC(=O)C(=Cc2ccc(-c3ccc(Cl)cc3)o2)S1 | 97.6% | 73.1% (inactive) |
| C=CC(=O)N1CCN(Cc2ccc(C(=O)Nc3ncc(Sc4cc(C(=O)N5CCN(C(C)=O)CC5)c(OC)cc4C)s3)cc2)CC1 | 92.4% | 597% (inactive) |
| CC(C)CC(CO)Nc1nc(Nc2cccc(Cl)c2)c2ncn(C(C)C)c2n1 (stereo not given) | 102% | 148% (inactive) |
| CCN1CCN(Cc2ccc(NC(=O)c3ccc(C)c(NC(=O)C4=NN(c5ccccc5)C(=O)C4)c3)cc2C(F)(F)F)CC1 | 101% | 72.3% (inactive) |
| Cn1cc(C=C2C(=O)Nc3cccnc32)c2ccccc21 | 314% and 107% and 104% | 4.91% (inactive) and 51.8% (inactive) and 41.5% (inactive) |
| O=C(Nc1ccc(-c2csc(Nc3ccccc3)n2)cc1)c1cccc(C(F)(F)F)c1 | 99.8% | 99.4% (inactive) |
| CC(C)CC(CO)Nc1nc(N(C)c2cccc(Cl)c2)c2ncn(C(C)C)c2n1 (stereo not given) | 102% | 114% (inactive) |
| COc1cc(NC(=O)N2CCNC2=O)cc(C(=O)Nc2cccc(C(F)(F)F)c2)c1 | 104% | 223% (inactive) |
| CN(C)C1=NC(=O)C(=Cc2ccc(-c3ccc(S(N)(=O)=O)cc3)o2)S1 | 99.8% | 84.6% (inactive) |
| Cc1ccc(C(=O)Nc2cccc(C(F)(F)F)c2)cc1NC(=O)c1ccno1 | 103% | 87.9% (inactive) |
| NS(=O)(=O)c1ccc(-c2cccc(C=C3SC(=O)NC3=O)c2)cc1 | 87.7% | 17% (inactive) |
| CCN1CCN(Cc2ccc(NC(=O)c3cc(NC(=O)N4CCNC4=O)cc(OC)c3)cc2C(F)(F)F)CC1 | 96.3% | 12.4% (active) |
| Cc1c[nH]c(C=C2C(=O)Nc3ccccc32)c1CCC(=O)O | 85.5% and 92.1% and 99.1% | 58.7% (inactive) and 47.8% (inactive) and 49.4% (inactive) |
| C=CC(=O)Nc1cccc(Oc2ccnc(Nc3ccc(N4CCN(C)CC4)cc3)n2)c1 | 106% | 162% (inactive) |
| Cc1cn(-c2cc(C(=O)Nc3ccc(C)c(NC(=O)N4CCNC4=O)c3)cc(C(F)(F)F)c2)cn1 | 98.1% | 72.3% (inactive) |
| CCN1CCN(Cc2ccc(NC(=O)c3ccc(C)c(NC(=O)c4cc(-c5ccc(Br)cc5)n[nH]4)c3)cc2C(F)(F)F)CC1 | 90.4% | 208% (inactive) |
| Nc1cccc(-c2c[nH]c3ncc(-c4cccnc4)cc23)c1 | 94.3% | 42.1% (inactive) |
| CCN1CCN(Cc2ccc(NC(=O)c3ccc(C)c(NC(=O)c4ccc5n[nH]nc5c4)c3)cc2C(F)(F)F)CC1 | 104% | 112% (inactive) |
| COc1cc(C(=O)NC2CCN(C)CC2)ccc1Nc1ncc2c(n1)N(CCc1ccccc1)CCC(=O)N2C | 98.4% | 343% (inactive) |
| CCC(C)Oc1cc(-c2ccnc(Nc3cccc(Cl)c3)n2)ccn1 (stereo not given) | 58.3% | 150% (inactive) |
